From PubChem BioAssay
Shown is part of a subset that was picked to be rich in hits.
NS1 inh: influenza NS1 inhibition; Potency, µM (titrated, usually from 46.1 µM), without a hit: at the top dose activity, positive = more growth; AID 2326; actives 0.4% (n = 270,000); calls by dose curve; further: potency means the concentration at half of the fitted maximal effect; actives are rising curves; nearly all actives have a fitted effect of over 50% in size
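Read-out: OD600 growth recovery of NS1-expressing budding yeast. Cells grown overnight at 30C in -URA glucose medium, washed, resuspended and diluted 1:100 in 2% galactose assay medium, pH 6.0. Same strain lacking NS1 served as positive control.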
Cruzain inh noDet: blocks cruzain activity in detergent-free assay | actives 2.3% (n = 200,000) | AID 1476 | Potency, µM, without a hit: max response, negative = inhibition, most hits filed as inhibitors | purified cruzain, Z-FR-AMC fluorescence, no detergent;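 further: potency means the concentration at half of the fitted maximal effect; plate controls were enzyme without inhibitor for no effect and buffer without enzyme for full effect; nearly all actives have a fitted effect of over 40% in size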
Target sequence (P25779 123-467 limits assumed): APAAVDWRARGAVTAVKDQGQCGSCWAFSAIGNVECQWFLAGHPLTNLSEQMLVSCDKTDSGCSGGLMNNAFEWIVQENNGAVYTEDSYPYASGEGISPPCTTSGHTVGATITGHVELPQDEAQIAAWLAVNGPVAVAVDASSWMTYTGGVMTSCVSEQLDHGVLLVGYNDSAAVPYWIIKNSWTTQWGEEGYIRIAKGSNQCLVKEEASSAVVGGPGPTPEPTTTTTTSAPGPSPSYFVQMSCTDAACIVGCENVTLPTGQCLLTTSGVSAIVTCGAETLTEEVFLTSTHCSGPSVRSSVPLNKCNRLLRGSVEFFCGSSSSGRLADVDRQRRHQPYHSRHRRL
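Purified cruzain at 1.5 nM, pre-incubated 15 min with compound at room temperature in 100 mM sodium acetate pH 5.5, 5 mM DTT, 0.00005% Triton X-100. Reaction started with 2 uM Z-FR-AMC; AMC fluorescence increase over 60 s gives rate.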
Cruzain inh Det: cruzain (T. cruzi) inhibition with detergent; P25779; Potency, µM, without a hit: max response, negative = inhibition, usual class: inhibitors; purified cruzain, Z-FR-AMC fluorescence, 0.01% Triton; AID 1478; actives 0.43% (n = 200,000);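 further: potency means the concentration at half of the fitted maximal effect; plate controls were neutral wells for no effect and buffer without enzyme for full effect; nearly all actives have a fitted effect of over 40% in size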
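In this qHTS format, compounds are incubated with 1.5 nM cruzain for 15 min at room temperature before 2 uM Z-FR-AMC is added. Release of AMC is followed at 360/450 nm, and progress is taken as the 60 s fluorescence difference.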
NS1 inh valid: influenza NS1 function inhibition validation; influenza NS1 function cell assay, 15-point titration; shares compounds with NS1 inh; 1,400 tested, under 10 active; activity change, negative = inhibition, % at 32.9 µM; calls by dose curve; further: 0% is about no effect
Flu PR8 replic: reduces influenza A/PR/8/34 replication in MDCK cells; virus titer (log TCID50), log10 TCID50 at 5 µM; MDCK infected influenza A/PR/8/34, virus titer TCID50; hits give low values; AID 504647; shares compounds with NS1 inh; actives 30% (n = 95); call rule not given here
Active calls of the source: *; u = inconclusive; x = not tested or not shown. Unless noted, the call rests on the fitted dose curve; in most records, active means well fitted curve in the direction sought with a large enough effect; inconclusive means small, poorly fitted or top-dose-only effect, or another doubt; inactive means no such curve, though single readings can be large; an effect the other way counts as inactive or inconclusive.

SMILES | NS1 inh | Cruzain inh noDet | Cruzain inh Det | NS1 inh valid | others
O=C(CC1NCCNC1=O)Nc1ccc(Cl)c(Cl)c1 (stereo not given) | 0% | -12% | -4% | x
COCCCNC(=O)c1oc2c(c1C)-c1nn(Cc3cccc(Cl)c3)cc1CC2 | x | 2% | -8% | x
CN(/N=C\c1ccc(O)c(O)c1)c1nc(-c2ccccc2)cc(-c2ccccc2)n1 | 8.9µM* | u | -9% | u
CCOC(=O)N1CCC(NC(=O)c2ccc3c(c2)sc2nc(-c4ccccc4)cn23)CC1 | u | u | 7% | -12 | Flu PR8 replic=7.5*
Cc1ccc(-n2c(Cc3cccn3C)nnc2SCC(=O)N2CCc3ccccc32)cc1 | 7.9µM* | u | -3% | -19
O=C(Cn1c(=O)c2cccn2c2cccnc21)N1CCN(c2ccccc2F)CC1 | 10% | x | x | x
COc1cccc(C(=O)COc2ccc3c(C)c(Cc4ccccc4)c(=O)oc3c2C)c1 | 4% | u | -8% | x
COCCn1c(-c2ccco2)csc1=Nc1cccnc1 | 6% | 0% | -3% | x
COc1ccccc1NC(C)C(=O)N/N=C/c1ccccc1OCc1cccc(Br)c1 (stereo not given) | 16µM* | u | -4% | -13
Cc1ccc2cccc(NC(=S)NC(=O)c3ccnn3C)c2n1 | 16µM* | u | -9% | 3
CNC(=O)COc1ccc(Nc2nnc(-c3ccc(C)c(S(=O)(=O)NC(C)(C)C)c3)c3ccccc23)cc1 | x | u | -8% | x
CCN1CCN(CCCNC(=O)C2CCCN(c3nnc(-n4cccc4)s3)C2)CC1 (stereo not given) | 5µM* | 4% | -2% | -21
CC(C)(C)OC(=O)CNC(=O)c1[nH]cnc1C(=O)NC(c1ccccc1)c1ccccc1 | 14µM* | x | x | -25
COc1ccc(-c2nc(=S)c3c([nH]2)Oc2ccc(C)cc2C3)cc1O | 10µM* | 10µM* | 0% | -6
Cc1ccc(C)c(Cn2c(SCC(=O)NCc3ccccc3)nc3ccccc32)c1 | x | 0% | 1% | x
O=C(CN1C(=O)C2CCCCC2C1=O)OCn1nnc2ccccc2c1=O (stereo not given) | -6% | x | x | x
COc1ccc(/C=c2\sc3nc(-c4ccccc4)c(-c4ccccc4)n3c2=O)cc1OC | 2% | u | -19% | x
C=CCN1CC[C@]23c4c5ccc(O)c4OC2C(=O)CC[C@]3(O)C1C5 (stereo not given in full) | x | 16% | 9% | x
CC1CC(C)CN(CCCNC(=O)c2ccc3c(c2)ncn3C2CCCC2)C1 (stereo not given) | u | x | x | -38
COc1cccc(CNC(=O)c2ccc(S(=O)(=O)N3CCCC3)cc2)c1 | -2% | 1% | 5% | x
O=C(O)c1ccccc1-c1ccccc1C(=O)Nc1ccccc1-c1ccccc1 | 10µM* | x | x | 36
CC(C)(C)c1nnc2sc(SCC(=O)c3ccc(Cl)cc3)nn2c1=O | 11µM* | -29% | -8% | 26 | Flu PR8 replic=8.5
O=C(/C=C/c1ccccc1)NC(NC(=S)Nc1ccc(Cl)cc1)C(Cl)(Cl)Cl (stereo not given) | 9% | u | -1% | x
CCN(CC)S(=O)(=O)c1cccc(NC(=O)C2SC(=Nc3ccc(C)cc3C)C(C(=O)NC(C)COC)=C2N)c1 (stereo not given) | 13µM* | -11% | 1% | 22
O=C(O)CC[C@@H](C(=O)O)N1C(=O)[C@@H]2[C@@H]3CC[C@H](C3)[C@@H]2C1=O | -1% | 10% | 5% | x
SMILES | NS1 inh | Cruzain inh noDet | Cruzain inh Det | NS1 inh valid | others
Cc1ccc(S(=O)(=O)c2nnn3c2nc(N2CCCC(C)C2)c2cc(Cl)ccc23)cc1C (stereo not given) | x | -1% | 0% | x
COc1ccc(Cn2c(C(=O)O)c(CNCc3ccc(SC)cc3)c3ccc(OC)cc32)cc1 | x | 4% | -10% | x
O=[N+]([O-])c1ccc(O)c(/C=N/n2c(-c3ccccc3)n[nH]c2=S)c1 | -134% | x | x | x
CC1CCCCN1C(=O)CSc1nc2ccccc2nc1Cc1ccccc1 (stereo not given) | x | 0% | -2% | x
CN(C)C(=O)c1ccc(-c2ccc3ncnc(NCCN4CCOCC4)c3c2)cc1 | x | -9% | 2% | x
Cc1ccc(C2=CC(c3cccs3)n3nnnc3N2)cc1 (stereo not given) | 3.2µM* | 16µM* | 5% | -4
CCOc1c(Br)cc(C2CC(=O)Nc3cc4c(cc32)OCO4)cc1OC (stereo not given) | x | -6% | -1% | x
Cc1nn(-c2ccccc2)c2[nH]c(=O)c(CNc3ccc4c(c3)OCCO4)cc12 | -6% | -8% | -7% | x
CC(=O)N/C(=C\c1cccc([N+](=O)[O-])c1)C(=O)NC1CCCCC1 | 11µM* | 16% | -1% | 5
CCOc1ccccc1CN1C(=O)c2ccccc2C1C(=O)NC1CCCCCC1 (stereo not given) | x | u | 6% | x
CCOC(=O)c1c(NC(=O)c2ccccc2Cl)sc2c1CCCC2 | x | -14% | -1% | x
CCOC(=O)c1cc(-c2ccccc2)sc1NC(=O)CCN1C(=O)c2ccccc2C1=O | -1% | u | -16% | x
COc1cccc2cc(C(=O)NCCc3ccccc3)oc12 | 3% | x | x | x
CC(C)Cc1nn2c(=O)cc(COC(=O)c3ccccc3NC(=O)c3ccccc3)nc2s1 | x | 9% | 1% | x
CCN=C=NCCCN(C)C | 3% | 5% | 13% | x
NC(=O)CN1CCN(c2nc(-c3ccc(F)cc3)cs2)CC1 | 7% | 0% | -2% | x
CCCc1cc(=O)oc2cc(OCC(=O)NCCc3c[nH]c4ccccc34)ccc12 | -10% | x | x | x
CCC(C(=O)Nc1cc(C(=O)O)ccc1C)c1ccccc1 (stereo not given) | 5% | x | x | x
Cc1cccc(C(=O)N2c3ccccc3C(=O)OC2c2ccc3c(c2)OCO3)c1 (stereo not given) | -41% | u | 0% | x
COc1ccc(COc2cc(-c3cccc(OC)c3)nc3ccc(NC(=O)c4ccc(N(C)C)cc4)cc23)cc1 | 10µM* | 6.3µM* | -2% | u
COC(=O)c1ccc(C2C(C(=O)Nc3ccc(C)cc3C)=C(C)Nc3ncnn32)cc1 (stereo not given) | 22µM* | -3% | 5% | 1
CCCC12C(=O)C(C)(C(c3ccccc3)=C1c1ccccc1)C1C(=O)N(c3ccc(C)cc3)C(=O)C12 (stereo not given) | 10µM* | 20µM* | -1% | -26 | Flu PR8 replic=6.5*
COc1cccc(-n2c(SCC(=O)Nc3cc(C)ccc3C)nc3c(oc4ccccc43)c2=O)c1 | x | -9% | -1% | x
CSc1nc(NCc2ccco2)c2sc3nc(C(C)C)c4c(c3c2n1)CC(C)(C)OC4 | 6% | -4% | -1% | x
CCCCCn1c(N2CCN(c3cccc(Cl)c3)CC2)nc2c1c(=O)[nH]c(=O)n2C | -51% | u | -13% | x
CCC(C)Sc1nnc(Cc2cc(=O)[nH]c(=O)[nH]2)n1-c1ccc(F)cc1 (stereo not given) | 8.9µM* | -13% | 3% | 2
CC1CCCO1 (stereo not given) | x | -10% | -1% | x
O=C(c1cccc(F)c1)N1CCC2(CC1)CCN(c1ccncc1)CC2 | x | -7% | 3% | x
O=C(Nc1ccccc1Cl)C1CCN(c2nc3ccccc3nc2C(F)(F)F)CC1 | x | -4% | 2% | x
